Screening results (PubChem)
Shown are actives, neighbours in structure and some others; about 2.3% of the full set was active somewhere.
ATXN2 expr inh: reduces ATXN2 reporter expression in HEK-293 cells; HEK-293 ATXN2-luciferase reporter, luminescence, 24 h; Potency, µM (top dose mostly 57 µM), without a hit: top-dose activity change, negative = inhibition, actives largely listed as inhibitors; 0.72% of 360,000 active; AID 1745845; also: % is scaled to controls: 0 for no effect and ±100 for the full control effect; nearly all actives have a fitted effect of over 55% in size
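ATXN2-luciferase reporter cells (luciferase flanked by upstream and downstream ATXN2 gene portions) were treated 24 h at 37 °C with compounds at up to 57 uM. SteadyGlo luminescence gave expression; GF-AFC fluorescence gave viability.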
HepG2 tox: kills HepG2 cells in TGF-b inhibitor counter-screen; HepG2 CAGA-GFP viability, ATP luminescence, 18 h; Potency, µM (doses to about 46.1 µM), for inactives: top-dose activity change, negative = cytotoxicity, usual class: cytotoxic; 0.76% of 410,000 active
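HepG2 CAGA-GFP cells (1000/well, DMEM with 1% FBS) received compound, then TGF-beta at 500 pg/mL final, and were incubated 18 hours at 37 degrees C. Viability was read by CellTiter-Glo luminescence. Media-only wells were set as complete cell-killing and DMSO as no toxicity.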
ATXN viability: reduces viability in counter-screen for ATXN expression inhibitors. S2 cells (HEK-293 line with an ATXN2-luciferase reporter) viability, CellTiter-Fluor protease fluorescence, 24 h. Potency, µM (series often up to 56.7 µM), hits mostly cytotoxic. 0.49% of 400,000 active; also: nearly all actives have a fitted effect of over 40% in size
TGFb inhibitor: inhibitors of TGF-b signaling. AID 588855. 1.2% of 410,000 active. HepG2 CAGA-GFP TGF-b/SMAD3 reporter, GFP fluorescence, 18 h; TGF-beta stimulated, 500 pg/mL final. Potency, µM (doses to about 46.1 µM), for inactives: at the highest dose activity, negative = inhibition, hits mostly inhibitors; also: % is scaled to controls: 0 for no effect and ±100 for the full control effect; nearly all actives have a fitted effect of over 65% in size
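Inhibition was scored as loss of TGF-beta-induced (500 pg/mL final, 18 hours, 37 degrees C) GFP in HEPG2 cells carrying a CAGA-GFP reporter, in DMEM with 1% FBS. Well GFP was summed per cell; Activity was normalised to unstimulated and stimulated DMSO wells, then concentration-response fitting.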
An asterisk follows results filed as active; i = inactive; u = inconclusive; x = no result shown; ! = not active in a repeat. Calls follow the shape of the dose curve; as a rule, active = well fitted curve in the direction sought with a large enough effect; inconclusive = small, poorly fitted or top-dose-only effect, or another doubt; inactive = no such curve, though single readings can be large; an effect the other way counts as inactive or inconclusive. Potency is read from the fitted curve at half-maximal effect.

SMILES	ATXN2 expr inh	HepG2 tox	ATXN viability	TGFb inhibitor
CCCS(=O)(=O)c1c(S(=O)(=O)CCC)c2c(C)cccn2c1C(=O)N/N=C/c1cc(O)cc(O)c1	7.94µM*	-11.6%	i	-15.4%
CCOC(=O)c1cnc(-n2nc(C)cc2C)nc1NC1CCCC1	u	11.2µM*	u	u
C[C@@H]1CN(Cc2ccc3c(c2)CN(Cc2cccn2-c2cccnc2)CCO3)C[C@H](C)O1	x	x	i	x
O=C1C=C(c2ccccc2)C(=O)N1Nc1ccccc1	u	-98.1%	u	u
Cc1ccc(NC(=O)C(=Cc2ccc(C(=O)O)cc2)C(=O)Nc2ccc(C)cc2C)c(C)c1	x	10µM*	u	7.08µM*
CC(O)CNCCNCc1c(OCc2ccccc2)ccc2ccccc12 (stereo not drawn)	25.1µM*	-93.1%	u	11.2µM*
O=C(O)c1cn(C2CC2)c2cc(Cl)c(F)cc2c1=O	20.6%	x	i	x
CCOc1ccccc1N1CC(c2nc3ccccc3n2CCCCOc2ccccc2)CC1=O (stereo not drawn)	-7.3%	-1.0%	i	u
Nc1nc[nH]c(=O)c1N	x	5.7%	x	18.4%
CC(=O)Nc1ccc(-c2ccnc3c2CC(C)(C(=O)Nc2ccc(Cl)c(C(F)(F)F)c2)O3)cc1 (stereo not drawn)	20µM*	-59.2%	12.6µM*	u
COC(=O)[C@H](CCCN=C(N)N)NS(=O)(=O)c1ccc(C)cc1	0.8%	x	x	x
CCOC(=O)c1cnc2ccc(C)cc2c1NCCc1ccc(OC)c(OC)c1	-13.5%	-51.0%	i	11.2µM*
Cc1ccc(-c2cnc(C3CC3)o2)cc1S(=O)(=O)Nc1cccc(C#N)c1	u	-43.1%	u	9.8%
CCc1cc(=S)n2c([nH]c3ccccc32)c1C#N	u	-41.1%	x	7.94µM*
CCOC(=O)Cn1cc(C(=O)C2CC2)c2ccccc21	7.1%	0.3%	i	-1.7%
O[C@H]1C[C@H](c2ccc(Cl)cc2)N(Cc2cccs2)C[C@@H]1n1cc(-c2ccc(F)cc2)nn1	31.6µM*	-112.9%	x	u
CCCCN(CCCC)C(=S)N/N=C/c1c(C)[nH]n(-c2ccccc2)c1=O	u	-20.7%	i	u
C[C@@]12CC(=O)NC1N(C(=O)c1cccc(C(F)(F)F)c1)C(c1ccccc1OC(=O)c1cccc(C(F)(F)F)c1)C2 (stereo partly drawn)	-7.7%	-40.1%	u	12.6µM*
O=S1(=O)CCOC[C@H](c2ccccc2)N1Cc1ccc(Cl)cc1Cl	x	-36.4%	x	u
CN(C)c1ccc(/C=C/c2ccnc3cc(Cl)ccc23)cc1	x	-8.6%	x	35.0%
CC1CC(C)CN(C(C(=O)NC2CCCCC2)c2cc3ccccc3o2)C1 (stereo not drawn)	-32.4%	-23.7%	i	15.8µM*
CCn1nc(C)c2c(-c3ccccc3)cc(=O)n(C(C)C(=O)NCc3ccccc3OC)c21 (stereo not drawn)	u	-32.1%	u	20µM*
COc1cc(=O)n2c(c1C(=O)N(C)Cc1nccs1)CCN(Cc1cc3ccccc3s1)CC2	x	x	i	x
Cc1cccn2c(=O)c(C=O)c(Cl)nc12	u	-68.9%	u	15.8µM*
CC(C=CC(=O)NO)=C[C@@H](C)C(=O)c1ccc(N(C)C)cc1	167.1%	x	x	x
SMILES	ATXN2 expr inh	HepG2 tox	ATXN viability	TGFb inhibitor
Cn1ncc2c(Nc3ccc(O)cc3)nc(Cl)nc21	1.0%	9.5%	i	3.0%
CCOC(=O)c1ccc2c(c1)n(CC)c(/C=C/N(C)c1ccccc1)[n+]2CC	-33.1%	-16.7%	i	0.0%
CCCN1C(=O)c2ccccc2NC1c1ccc(OC)c(COc2cccc(OC)c2)c1 (stereo not drawn)	x	-18.2%	x	4.9%
CCOC(=O)C1=C(c2ccccc2)NC(N)=NC1c1ccc(OCc2ccc(C(=O)OC)cc2)cc1 (stereo not drawn)	25.1µM*	-53.1%	28.2µM*	u
O=C(NN=C(c1ccccc1)c1ccccn1)c1ccccc1	3.98µM*	-19.4%	u	u
CCC1CN(CC(=O)N(C)Cc2nc3ccccc3[nH]2)Cc2cc(OC)ccc2O1 (stereo not drawn)	x	x	i	x
CCCCN(CC)CCCNC(=O)c1cc2c(=O)n(CC)c3ccccc3c2s1	u	-99.6%	u	12.6µM*
Oc1ccc(NCc2ccccc2OCc2ccccc2)cc1	u	11.2µM*!	x	8.91µM*
